NPC1 prom act – activators of NPC1 promoter; 320,000 compounds, 2.4% hits; Huh7 NPC1 promoter luciferase reporter, 24 h; Potency, µM (top dose mostly 9.22 µM), usual class: activators; further: nearly all actives have a fitted effect of over 60% in size
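In 1536-well qHTS, Huh7 cells harboring an NPC1 promoter–luciferase construct received compound for 24 h; activation was quantified by luminescence following luciferase reagent addition.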
FLuc modulator – counter-screen for miR-21 project: firefly luciferase inhibitors or activators. P08659. AID 588342. 360,000 compounds, 6.9% hits. purified FLuc, Km substrates, luminescence inhibition. Potency, µM (highest dose often 57.5 µM), actives largely listed as inhibitors; further: nearly all actives have a fitted effect of over 55% in size
Target sequence (P08659 whole entry, looked up): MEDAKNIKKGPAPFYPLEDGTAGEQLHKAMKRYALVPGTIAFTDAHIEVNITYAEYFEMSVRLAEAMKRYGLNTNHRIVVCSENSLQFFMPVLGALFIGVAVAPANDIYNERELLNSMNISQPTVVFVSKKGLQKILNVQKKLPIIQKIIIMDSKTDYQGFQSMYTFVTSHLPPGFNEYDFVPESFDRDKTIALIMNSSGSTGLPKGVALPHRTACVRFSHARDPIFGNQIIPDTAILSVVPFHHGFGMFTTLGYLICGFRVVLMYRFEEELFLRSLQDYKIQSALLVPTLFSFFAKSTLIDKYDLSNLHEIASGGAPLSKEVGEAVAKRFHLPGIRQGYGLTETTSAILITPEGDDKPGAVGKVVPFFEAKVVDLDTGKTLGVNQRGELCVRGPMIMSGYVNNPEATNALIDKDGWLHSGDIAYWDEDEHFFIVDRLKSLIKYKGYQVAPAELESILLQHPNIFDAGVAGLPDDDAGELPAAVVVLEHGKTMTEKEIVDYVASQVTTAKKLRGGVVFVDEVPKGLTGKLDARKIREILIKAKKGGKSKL
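Purified P. pyralis luciferase, 10 nM final, with Km-level 10 uM D-luciferin and 10 uM ATP in 50 mM Tris acetate pH 7.5, 10 mM Mg acetate, 0.01% Tween-20, 0.05% BSA; 6-point qHTS titration about 60 µM downward; luminescence read.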
SMN2 splice up – enhancers of SMN2 splice variant expression; 210,000 compounds, 2.8% hits; AID 1458; HEK293 SMN2-luciferase splicing reporter, luminescence, 30-36 h; Potency, µM (doses to about 46.1 µM), actives largely listed as activators; further: nearly all actives have a fitted effect of over 55% in size
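HEK293 cells carry an SMN2 […]–luciferase reporter in which exon 7 inclusion puts luciferase in frame. Cells were plated 10-12 h before compound addition, then incubated 30-36 h at 37C. ONE-Glo luminescence was read; sodium butyrate at 4.5 mM final served as control.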
Rab9 prom act – Rab9 promoter activation; Huh7 Rab9 promoter-luciferase reporter, luminescence, 24 h; 320,000 compounds, 2.8% hits; Potency, µM (titrated, usually from 9.22 µM), most hits filed as activators; further: nearly all actives have a fitted effect of over 60% in size
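Rab9 promoter-driven luciferase in stably transfected Huh7 cells; 1500 cells/well rested 2 h, exposed to compound in DMSO for 24 h at 37 °C, 5% CO2. Luminescence read 10 min after adding luciferase reagent at ambient temperature.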
ELG1 genotox – genotoxicity induction in ELG1-luciferase HEK293T cells; HEK293T ELG1-luciferase reporter, luminescence, 16 h; AID 504466; 330,000 compounds, 1.3% hits; Potency, µM (highest dose often 46 µM), usual class: activators; further: nearly all actives have a fitted effect of over 60% in size
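DMSO vehicle served as control against compound-treated ELG1-luciferase HEK293T cells; exposure lasted 16 hr at 37 °C and 5% CO2, followed by ONE-Glo luminescence detection after 30 min.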
Each line names hits and unclear results; the compound was inactive in the other large screens. Only some compounds are listed: those with a hit (about 7.5% of all), similar ones and a draw of the others. The call rests on the fitted dose curve; in most records, active means well fitted curve in the direction sought with a large enough effect; inconclusive means small, poorly fitted or top-dose-only effect, or another doubt; inactive means no such curve, though single readings can be large; an effect the other way counts as inactive or inconclusive.

Cc1c(Br)c(C(F)(F)F)nn1CC(=O)NCCN1CCOCC1	none
Oc1ccc(Cl)cc1C(C#Cc1ccccc1)N1CCOCC1 (stereo not given)	none
COc1ccc(-c2nnn(CC(=O)N(Cc3cccs3)C(C)C(=O)NC3CCCC3)n2)cc1OC (stereo not given)	none
CCCCOc1ccc(C(=O)Nc2ccncc2)cc1	FLuc modulator inconclusive, ELG1 genotox 13µM
O=c1[nH]c(SCCOc2ccccc2F)nc2ccccc12	FLuc modulator 27µM (no result: SMN2 splice up)
Cc1ccc(/C(N)=N/OC(=O)Oc2ccccc2)cc1	FLuc modulator inconclusive
O=C(CSc1nnc2ccc3ccccc3n12)c1ccc(F)cc1	FLuc modulator 6.75µM, Rab9 prom act inconclusive (no result: SMN2 splice up, ELG1 genotox)
CCOc1ccccc1OCCn1ncc2ccc(OC)c(OC)c2c1=O	none
COc1ccc(-n2nc(C(=O)NCC(=O)N3CC(C)CC(C)C3)c3ccccc3c2=O)c(OC)c1 (stereo not given)	FLuc modulator inconclusive (no result: SMN2 splice up)
C/C(=N\OC(=O)c1ccc(Cl)c(Cl)c1)c1sc(C)nc1C	FLuc modulator 5.36µM
COc1ccc(-c2ccc(C(=O)C3CC3)cc2)cc1	NPC1 prom act 2.8µM, FLuc modulator 1.5µM, Rab9 prom act 1.8µM, ELG1 genotox 2.9µM (no result: SMN2 splice up)
O=C1CCN(C(=S)NCc2ccccc2)CC1	none
O=C(CSc1nc(-c2ccccc2)ns1)N1CCOCC1	NPC1 prom act 2.5µM, FLuc modulator inconclusive, Rab9 prom act 2.8µM, ELG1 genotox 23µM (no result: SMN2 splice up)
O=C(Oc1coc(CSc2ncccn2)cc1=O)c1ccccc1[N+](=O)[O-]	FLuc modulator 6.7µM
O=C(N/N=C/c1cccnc1)c1ccccc1Cl	FLuc modulator 11µM (no result: SMN2 splice up)
Cc1ccc(NC(=O)[C@H]2O[C@@H]3OC(C)(C)O[C@@H]3[C@H]3OC(C)(C)O[C@H]32)cc1F	none (no result: NPC1 prom act, Rab9 prom act, ELG1 genotox)
O=C(NC1CC1)C1=C[C@H](C2CCCCC2)C[C@H](OCCCCO)O1	none (no result: SMN2 splice up)
O=C(O)c1ccc(N=N/C(=N\Nc2ccc(C(=O)O)cc2)c2ccccc2)cc1	NPC1 prom act inconclusive, FLuc modulator 17µM, Rab9 prom act inconclusive (no result: SMN2 splice up)
Cc1nc2c(sc3nc4c(cc32)COC(C)(C)C4)c(=O)n1Cc1ccccc1	FLuc modulator 24µM, Rab9 prom act inconclusive, ELG1 genotox inconclusive
COCCn1c(N2CCN(c3ccccc3)CC2)nc2c1c(=O)n(C)c(=O)n2C	none (no result: SMN2 splice up)
Cc1nn(C)c(Cl)c1CN1CCN(C2CCCCC2)C(CCO)C1 (stereo not given)	none (no result: SMN2 splice up)
Cc1cc(C)n(-c2ncc3c(n2)N(C)CCOC3=O)n1	none (no result: SMN2 splice up)
Clc1ccc(SCc2cn3ccccc3n2)cc1	NPC1 prom act inconclusive, FLuc modulator 9.53µM, SMN2 splice up 11.2µM, Rab9 prom act 2.51µM, ELG1 genotox inconclusive
CCCc1cc(=O)[nH]c(SCC(=O)c2cc(C)n(CC3CCCO3)c2C)n1 (stereo not given)	none (no result: NPC1 prom act, FLuc modulator, SMN2 splice up, Rab9 prom act)
O=C(CSc1ncccn1)NCc1ccccc1Cl	NPC1 prom act 3.98µM, FLuc modulator 26.9µM, SMN2 splice up 12.6µM, Rab9 prom act 1.41µM, ELG1 genotox 18.4µM
O=C(NC1CC1)c1cc2cc3ccccc3nc2s1	NPC1 prom act 2.2µM, FLuc modulator 11µM, Rab9 prom act 3.5µM, ELG1 genotox inconclusive (no result: SMN2 splice up)
COc1ccc(C(=O)Nc2c(Cl)cc(Cl)cc2C(=O)NCc2ccco2)cc1	none
COc1ccc(CC(=O)NCCc2csc3nc(-c4ccccc4F)nn23)cc1	none (no result: NPC1 prom act, SMN2 splice up, Rab9 prom act, ELG1 genotox)
Fc1ccccc1/C=N/Nc1nc2ccccc2o1	NPC1 prom act 2.82µM, FLuc modulator 3.01µM, Rab9 prom act 2.24µM, ELG1 genotox inconclusive (no result: SMN2 splice up)
COc1ccc(S(=O)(=O)N2CCCCCC2)cc1NC(=O)c1ccccc1	none (no result: SMN2 splice up)
O=C(c1ccccc1)N1CCC(=O)N1c1ccccc1	none
Cc1ccc(S(=O)(=O)Nc2ccc3c(c2)ncn3C(C)(C)C)cc1	none
Cc1c(Cc2ccccc2)c(=O)oc2c(C)c(OCC(=O)N3CCC(C(=O)O)CC3)ccc12	FLuc modulator 17µM (no result: SMN2 splice up)
O=c1c2ccccc2nc(/C=C/c2c[nH]c3ccccc23)n1CCO	NPC1 prom act inconclusive, FLuc modulator 11µM, Rab9 prom act inconclusive (no result: SMN2 splice up)
COc1ccc(NC(=O)CSc2nnc(-c3ccncc3)o2)c([N+](=O)[O-])c1	none (no result: SMN2 splice up)
Cc1cc(C)n(-c2ccc(C(=O)Nc3nc4ccccc4s3)cc2)n1	NPC1 prom act 2.5µM, FLuc modulator 2.7µM, Rab9 prom act inconclusive, ELG1 genotox inconclusive

Screens as filed in PubChem BioAssay.
